Assay outcomes: PubChem, National Center for Advancing Translational Sciences (NCATS)
Compounds with a hit are over-represented: about 11% of the library has one in this group of screens.
ALDH1A1 inh = ALDH1A1 (human) enzyme inhibition; P00352; Purified ALDH1A1, NADH fluorescence, propionaldehyde substrate; Potency, µM (series often up to 75.3 µM), for inactives: at the highest dose activity, negative = inhibition, usual class: inhibitors; 220,000 compounds, 7.3% hits; AID 1030;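 note: potency is the fitted concentration of half-maximal effect; plate controls were no enzyme wells and a reference inhibitor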
HPGD inh = HPGD (human) dehydrogenase inhibition | P15428 | purified HPGD, NADH fluorescence kinetic, PGE2 substrate | Potency, µM, for inactives: top-dose activity change, negative = inhibition, actives largely listed as inhibitors | 150,000 compounds, 4.3% hits | AID 894; note: potency is the fitted concentration of half-maximal effect
Target sequence (P15428 whole entry, looked up): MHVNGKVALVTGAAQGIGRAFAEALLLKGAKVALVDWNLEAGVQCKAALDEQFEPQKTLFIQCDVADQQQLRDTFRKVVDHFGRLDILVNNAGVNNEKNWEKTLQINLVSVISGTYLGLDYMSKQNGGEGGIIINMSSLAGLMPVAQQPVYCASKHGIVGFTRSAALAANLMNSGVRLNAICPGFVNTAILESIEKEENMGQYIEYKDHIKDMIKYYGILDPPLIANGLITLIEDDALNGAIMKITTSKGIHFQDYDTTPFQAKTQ
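20 nM HPGD preincubated 15 min at room temperature with compound in 50 mM Tris-HCl pH 8, 0.01% Tween 20. Started with 1 mM NAD+ and 30 uM prostaglandin E2; NADH fluorescence (360/450 nm) read 5 times over 30-s intervals, last minus first.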
PNC assembly inh = blocks assembly of the perinucleolar compartment | activity change (PNC), negative = inhibition, % at 10 µM | PC3M PTB-GFP, PNC prevalence imaging, 16 h; active compounds read low | 140,000 compounds, 3.1% hits;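 active = readout at or below -70, meaning at least 70% loss of cells showing the perinucleolar compartment, a nuclear body marking cancer cells; inconclusive = readout between -30 and a set limit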;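 note: plate controls were DMSO wells for no effect and camptothecin positive control wells for full effect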
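Read-out is percentage of cells bearing a perinucleolar compartment, from automated 20x imaging of fixed, Hoechst-stained PC3M PTB-GFP cells. Cells were seeded 4 h, then exposed 16 h to compound (23 nl of library stock) in duplicate plates.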
* marks the source's active call; other numbers are inactive results; ? = inconclusive; . = no result given; [ ] = remark or other dose. Unless noted, calls come from the whole dose curve; as a rule, active = well fitted inhibition curve with a large enough effect (not every such curve was filed as active); inconclusive = small, poorly fitted or top-dose-only effect, or another doubt; inactive = no such curve, though single readings can be large or run the other way. Unless noted, % is set by controls: 0 for no effect and ±100 for the full control effect.

SMILES	ALDH1A1 inh	HPGD inh	PNC assembly inh
O=S(=O)(c1ccc(Br)cc1)N1CCCC1c1nc2ccccc2s1 (centres undefined)	-12.7%	-8.9%	-100.0*
CCOC(=O)C(=CNc1ccc2c(c1)nnn2-c1ccc(Cl)cc1)C(=O)OCC	8.7%	?	19.6
CC(C)(C)NC(=O)c1ccc(Sc2ccccc2)c([N+](=O)[O-])c1	4.2%	2.7%	?
Cc1ccc(-c2cc(C(=O)Nc3cc(C(=O)O)ccc3C)c3ccccc3n2)cc1	7.6%	.	.
COC(=O)c1c[nH]n2c(=O)c(Cl)c(C)nc12	-4.2%	-11.2%	-113.4*
CN(C)CCCN1c2ccccc2Sc2cnccc21	6.9%[13.5 µM]	-0.5%	.
O=C(CN1CCN(CC(=O)Nc2ccccc2F)CC1)Nc1ccc2c(c1)OCCO2	28.2µM*	.	.
Cc1ccc(-n2nnnc2-c2cnc3ccc(Cl)cc3c2-c2ccccc2)cc1	?	-5.9%	39.7
Cc1cc(C)c2c(=O)n(CC(=O)NCCCN3CCN(c4ccccc4F)CC3)sc2n1	3.55µM*	?	-9.8
CCOc1ccc(Cc2nc(C)c(CC(=O)N3CCOCC3)c(=O)[nH]2)cc1	8.0%	-6.2%	-10.9
CCCOc1ccc(N2C(=O)CC(NCc3cccs3)C2=O)cc1 (centres undefined)	?	-5.8%	18.7
CCOC(=O)CSc1nc(C)c2cc(C)c(C)cc2n1	-14.5%	.	.
Cc1ccc(S(=O)(=O)N2c3ccccc3OCC2c2ccccc2)cc1 (centres undefined)	10.4%	-10.3%	-100.0*
CC1=CCC(C(=O)O)C(C(=O)O)C1 (centres undefined)	-10.7%	-5.7%	?
Cc1ccc(SCCNS(=O)(=O)c2ccc(F)cc2)cc1	15.8µM*	-6.9%	3.7
Nc1cccc2nc3ccccc3cc12	?	?	-113.4*
COc1ccc(C)cc1-n1nnnc1SCC(=O)NC(=O)NCc1ccco1	12.6µM*	-14.2%	-81.0*
Cc1onc(-c2ccccc2)c1C(=O)NC(=S)NNC(=O)c1ccc(O)cc1O	?	-19.7%	-6.2
COc1ccc(NC2CC(=O)N(c3cccc(C)c3)C2=O)cc1 (centres undefined)	?	-4.4%	-14.8
COc1ccc(NC(=S)NCc2ccco2)cc1	-0.7%	-28.4%	-18.8
Cc1cc(C)nc(N2CCN(C(=O)c3ccc(S(=O)(=O)N4CCCCCC4)cc3)CC2)n1	17.8µM*	.	.
CCCCCC(=O)NC(=S)Nc1ccc(Cl)cn1	7.9%	-12.2%	25.5
O/N=C/c1ccn(-c2ccc(Br)cc2)c1	7.6%	.	.
Cn1c(=O)oc2cc(S(=O)(=O)N3CCCC(C(=O)NCc4cccs4)C3)ccc21 (centres undefined)	10.6%	-27.6%	?
N#Cc1cc2c(nc1SCC(=O)Nc1sc3c(c1C#N)CCC3)CCCCCC2	15.8µM*	-9.8%	?
SMILES	ALDH1A1 inh	HPGD inh	PNC assembly inh
CCCn1c(SCC(=O)N2CCc3ccccc3C2)nc2c1c(=O)n(C)c(=O)n2C	-8.6%	-2.3%	51.8
O=C(Cc1ccc(Cl)cc1)N1CCN(C(=O)c2ccco2)CC1	-5.6%	0.1%	38.6
O=[N+]([O-])c1ccc(N/N=C/c2ccc[nH]2)cc1	1.6%	14.1µM*	-96.7*
Cc1ccc(NC(=O)CSc2ccccc2NC(=O)c2ccccc2Cl)cc1Cl	-9.8%	-10.3%	32.2
CCOC(=O)c1c(-c2ccc(C)cc2)csc1NC(=O)CCSc1nnc2ccccn12	?	?	-18.6
NCCCNC(=O)c1cc2ccccc2[nH]1	-4.9%	-13.0%	?
COc1ccc(CNC(=O)/C=C/C(=O)O)cc1OC	?	-9.8%	20.3
CCCCSc1cnn(-c2ccccc2)c(=O)c1SCCCC	6.8%	-9.3%	-80.8*
Cc1nnc(SCC(=O)NC2CCCCC2)n(N)c1=O	-3.4%	2.4%	?
CC(C)NC(=O)c1onc(CSc2cccc(Cl)c2)c1C(=O)O	-5.6%	-21.1%	61.3
CCn1c(=O)c(C(=O)NC(C)C)c(O)c2ccccc21	12.6µM*	-17.4%	-9.9
CCCn1c(SCC(=O)NCc2ccccc2Cl)n[nH]c1=O	7.0%	.	.
CCn1c2ccccc2c2cc(NC(=O)COc3ccc(OC)cc3)ccc21	-6.4%	-10.8%	-10.3
CC1=C(C)CC2(SC1)C(=O)N(c1ccccc1)N=C2N (centres undefined)	-6.3%	.	.
O=C(O)c1ccccc1C(=O)c1ccc2c(c1)N(Cc1ccc(Cl)c(Cl)c1)C(=O)CO2	6.2%	.	.
CSc1ccccc1NC(=O)CN1CCN(Cc2ccccc2)CC1	-6.5%	.	.
COC1CCCCC1NS(=O)(=O)c1ccccc1 (centres undefined)	?	-1.8%	61.5
O=[N+]([O-])c1ccc(N/N=C/c2c[nH]c3ccccc23)cc1	-15.5%	-3.0%	28.7
CC(C)Sc1nc2ccccc2n1CC(N)=O	12.6%	-15.9%	44.9
CCOC(=O)N1CCC(n2c(SCC(=O)NCc3ccccc3)nc3ccccc3c2=O)CC1	-8.8%	3.1%	15.4
CC(c1ccccc1)N1CCN(C(=O)CCl)CC1 (centres undefined)	0.447µM*	.	.
CCN(CC)S(=O)(=O)c1cc(NC(=O)CSc2nnc(-c3cccs3)o2)ccc1C	-2.2%	-15.5%	-1.3
Cc1ccc(C(=O)/C=C/NCc2ccc(F)cc2)cc1	14.1µM*	-24.2%	11.8
Cc1ccc(C(=O)CSc2nnc(-c3ccccc3N)n2C)cc1	11.2µM*	-21.8%	-16.7
Cn1c(NCc2ccccc2)cc(=O)n(C)c1=O	2.7%	?	?
SMILES	ALDH1A1 inh	HPGD inh	PNC assembly inh
O=C(O)c1cccc(-n2cccc2/C=C2\NC(=O)N(Cc3ccc(F)cc3)C2=O)c1	-11.7%	.	.
Cc1ccc(S(=O)(=O)Oc2ccccc2/C=N/O)cc1	-14.0%	.	.
COc1ccc(NC(=S)N(Cc2ccc(Cl)cc2)Cc2ccc(C(=O)O)cc2)cc1Cl	20µM*	.	.
N#Cc1cc2c(nc1SCC(N)=O)CCCCC2	-13.7%	-14.1%	23.2
CCN1C(=O)N(C)C(N(O)C(=O)NC)C1(C)C (centres undefined)	0.0%	-2.7%	34.6
CCCCCCCNC1=CC(=O)CC(c2ccccc2)C1 (centres undefined)	?	-4.4%	25.0
Cc1ccccc1N=C1N=C(N)c2ccccc21	10.6%	-0.5%	-95.7*
CC1CCCC(C)N1C(=O)CSc1nnnn1-c1cccc2c1CCCC2 (centres undefined)	28.2µM*	-15.6%	?
CC(C)(C)C(=O)Nc1ccc(-c2csnn2)cc1	5.0%	.	.
CCCCC[C@H](O)C=C[C@H]1[C@H](O)CC(=O)[C@H]1CCCCCCC(=O)O	10.9%	?	.
CCCCCCCCNC(=O)/C(C#N)=C/c1ccc(SC)cc1	-2.6%	-19.2%	?
COc1cc(/C=N/NC(=O)c2ccc(F)cc2)ccc1OC(=O)c1ccco1	4.0%	-13.6%	?
